Assay outcomes deposited in PubChem BioAssay by National Center for Advancing Translational Sciences (NCATS).
ELG1 genotoxic: induces genotoxicity in HEK293T cells with luciferase-tagged ELG1. HEK293T ELG1-luciferase reporter, luminescence, 16 h. Potency, µM (top dose mostly 46 µM), without a hit: at the highest dose activity change, positive = activation, hits mostly activators. 330,000 tested, 1.3% active. AID 504466; further: % of control where 0% means no effect; nearly all actives have a fitted effect of over 60% in size
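Luminescence read-out: rising ELG1-luciferase signal, reflecting elevated ELG1 protein under genetic stress, flags genotoxic compounds. Cells were treated for 16 hr at 37 °C before ONE-Glo detection.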
FLuc counter: firefly luciferase modulation, counter-screen for miR-21 project; P08659; purified FLuc, Km substrates, luminescence inhibition; Potency, µM (series often up to 57.5 µM), for inactives: at the top dose activity change, negative = inhibition, usual class: inhibitors; 360,000 tested, 6.9% active; AID 588342;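 further: plate controls were vehicle for no effect and reference inhibitor for full effect; nearly all actives have a fitted effect of over 55% in size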
Target sequence (P08659 whole entry, looked up): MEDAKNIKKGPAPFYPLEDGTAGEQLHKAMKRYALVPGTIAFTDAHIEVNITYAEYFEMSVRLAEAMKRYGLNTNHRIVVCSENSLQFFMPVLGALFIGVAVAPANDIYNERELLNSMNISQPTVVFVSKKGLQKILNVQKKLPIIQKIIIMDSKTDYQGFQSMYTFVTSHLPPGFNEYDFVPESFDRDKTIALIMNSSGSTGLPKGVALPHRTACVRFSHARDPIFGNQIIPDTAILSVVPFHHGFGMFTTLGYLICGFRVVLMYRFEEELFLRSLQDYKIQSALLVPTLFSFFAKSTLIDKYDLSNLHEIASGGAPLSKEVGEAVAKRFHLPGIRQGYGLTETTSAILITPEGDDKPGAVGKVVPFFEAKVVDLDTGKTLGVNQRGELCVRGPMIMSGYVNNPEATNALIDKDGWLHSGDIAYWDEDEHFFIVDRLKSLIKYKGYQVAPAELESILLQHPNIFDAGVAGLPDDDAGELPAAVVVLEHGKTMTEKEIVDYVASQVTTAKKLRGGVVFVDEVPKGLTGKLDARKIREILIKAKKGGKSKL
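Purified P. pyralis luciferase (10nM final) with 10uM D-luciferin and 10uM ATP (Km levels) in 50mM Tris acetate pH 7.5, 10mM Mg acetate, 0.01% Tween-20, 0.05% BSA; qHTS 6-point titration, ~60 µM downward; luminescence read.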
Rab9 promoter act: activates the Rab9 promoter | Huh7 Rab9 promoter-luciferase reporter, luminescence, 24 h | Potency, µM (series often up to 9.22 µM), for the others: top-dose activation, negative = inhibition, hits mostly activators | 320,000 tested, 2.8% active; further: % of control where 0% means no effect; nearly all actives have a fitted effect of over 60% in size
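Quantitative HTS format; Huh7 Rab9-luciferase reporter cells (1500/well) receive compound 2 h post-plating, incubate 24 h at 37 °C, then get luciferase reagent for 10 min before luminescence reading.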
SMN2 splice up: increases expression of the SMN2 splice variant; HEK293 SMN2-luciferase splicing reporter, luminescence, 30-36 h; Potency, µM (highest dose often 46.1 µM), for inactives: top-dose activity change, positive = activation, usual class: activators; 210,000 tested, 2.8% active; AID 1458; further: % of control where 0% means no effect; nearly all actives have a fitted effect of over 55% in size
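qHTS luciferase splicing reporter: luminescence rises when SMN2 exon 7 is included in transfected HEK293 cells. Compound exposure lasted 30-36 h at 37C, with 4.5 mM final sodium butyrate as control, followed by a ONE-Glo read.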
NPC1 prom act: activates the NPC1 promoter | Huh7 NPC1 promoter luciferase reporter, 24 h | 320,000 tested, 2.4% active | AID 485313 | Potency, µM (titrated, usually from 9.22 µM), inactives show at the top dose activation, usual class: activators; further: % of control where 0% means no effect; nearly all actives have a fitted effect of over 60% in size
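NPC1 promoter–luciferase Huh7 cells; 24 h compound; luminescence.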
Numbers without * were called inactive; [ ] = another dose, or the depositor's remark. In the library only some 7.4% were active in any assay of this set; here they are far more common. The call rests on the fitted dose curve; in most records, active means well fitted curve in the direction sought with a large enough effect; inconclusive means small, poorly fitted or top-dose-only effect, or another doubt; inactive means no such curve, though single readings can be large; an effect the other way counts as inactive or inconclusive. Potency means the concentration at half of the fitted maximal effect.

`N#C/C(=C\c1ccc(OCC(N)=O)cc1)c1ccccc1` gave ELG1 genotoxic inconclusive, FLuc counter 3.8µM*, Rab9 promoter act 22%, SMN2 splice up 23% and NPC1 prom act 25%.
CC(=O)c1cc(F)c(N2CCN(C(=O)c3ccco3)CC2)cc1C was read as ELG1 genotoxic 19%, FLuc counter -18%, Rab9 promoter act 8%, SMN2 splice up 13% and NPC1 prom act 10%.
Screening CCn1nnc(NC(=O)c2ccc(C(C)(C)C)cc2)n1 returned ELG1 genotoxic inconclusive, FLuc counter 3.4µM*, Rab9 promoter act 1.3µM* and NPC1 prom act 2.2µM*.
For CC(=O)c1ccc(NC(=O)c2sc3nc(C)c(C)c(C)c3c2N)cc1 the results were ELG1 genotoxic 3.7µM*, FLuc counter 0.48µM*, Rab9 promoter act 0.79µM* and NPC1 prom act 0.56µM*.
`CC(=O)c1sc(NC(=O)Cc2c(F)cccc2Cl)nc1C` gave ELG1 genotoxic -6%, FLuc counter -1%, Rab9 promoter act 0% and NPC1 prom act 0%.
`O=C(Nc1cccc(-c2cn3ccccc3n2)c1)c1cccs1` gave ELG1 genotoxic inconclusive, FLuc counter 3.4µM*, Rab9 promoter act 13% and NPC1 prom act 21%.
COc1ccc(C2=C(N3CCN(c4cccc(C)c4C)CC3)c3ccccc3C2=O)cc1 was read as FLuc counter -1% and SMN2 splice up -11%.
`COc1ccc(C2=NN(S(=O)(=O)c3ccccc3)C(c3ccccc3)C2)cc1` (stereo not given) gave ELG1 genotoxic -3%, FLuc counter -2%, Rab9 promoter act 0% and NPC1 prom act 0%.
`O=C(N/N=C/c1c[nH]c2ccccc12)c1ccc2c(c1)OCCO2` gave ELG1 genotoxic inconclusive, FLuc counter 0.95µM*, Rab9 promoter act inconclusive and NPC1 prom act inconclusive.
For CCOc1ccc(-c2nc(C(N)=O)c3c(n2)n(-c2ccc4c(c2)OCO4)c(=O)n3CC)cc1 the results were FLuc counter 1% and SMN2 splice up 2%.
Screening CCCCCOc1ccc(Cn2ccnc2)cc1[N+](=O)[O-] returned ELG1 genotoxic inconclusive, FLuc counter inconclusive, Rab9 promoter act 11%, SMN2 splice up -44% and NPC1 prom act 10%.
Screening O=C(OC1CCCCC1)c1ccc(NC(=O)c2ccco2)cc1 returned ELG1 genotoxic 8%, FLuc counter 13µM*, Rab9 promoter act 3.5µM*, SMN2 splice up inconclusive and NPC1 prom act inconclusive.
Screening Cc1ccc(CNC(=O)c2sc3nc4n(c(=O)c3c2C)CCCC4)cc1 returned FLuc counter -11%.
For COc1ccccc1C(=O)Nc1ccc2c3c(cccc13)CC2 the results were ELG1 genotoxic 12%, FLuc counter 5.4µM*, Rab9 promoter act inconclusive and NPC1 prom act inconclusive.
Cc1cccc(C(=O)Nc2cccc(C(=O)N/N=C/c3cccc(C)n3)c2)c1 was read as ELG1 genotoxic -1%, FLuc counter 17µM*, Rab9 promoter act 2% and NPC1 prom act 1%.
`Cc1ccc(-c2cc(C(=O)NC3CCCC3)no2)cc1` gave ELG1 genotoxic inconclusive, FLuc counter 2.1µM*, Rab9 promoter act 2µM* and NPC1 prom act 0.56µM*.
For CC(=O)Nc1ccc(/C=C/c2nc(-c3ccccc3O)n(-c3ccccc3)n2)cc1 the results were FLuc counter 0% and SMN2 splice up -16%.
Screening CC1=CC(C)=Nc2ccccc2N1 returned ELG1 genotoxic 16µM*, FLuc counter 17µM*, Rab9 promoter act -1%, SMN2 splice up -6% and NPC1 prom act -1%.
For CC(C)NC(=O)c1ccc(-c2ccccc2C(F)(F)F)o1 the results were ELG1 genotoxic 10%, FLuc counter inconclusive, Rab9 promoter act 25%, SMN2 splice up inconclusive and NPC1 prom act 22%.
CN1CCN(c2ncc3nc(-c4ccccc4)c(=O)n(Cc4ccc(F)cc4)c3n2)CC1 was read as SMN2 splice up 1%.
Screening CCOC(=O)c1ccc(N2N=C(C)/C(=C/C=C/c3ccco3)C2=O)cc1 returned ELG1 genotoxic 18%, FLuc counter inconclusive, Rab9 promoter act -2%, SMN2 splice up 7% and NPC1 prom act -6%.
`CCCOc1ccccc1/C=C1\SC(N2CCCCC2)=NC1=O` gave ELG1 genotoxic -10%, FLuc counter 12µM*, Rab9 promoter act 23% and NPC1 prom act inconclusive.
Cc1nnc(SCc2cnc(-c3ccc(C(C)C)cc3)s2)n1C was read as ELG1 genotoxic inconclusive, FLuc counter 0.3µM*, Rab9 promoter act 2µM*, SMN2 splice up inconclusive and NPC1 prom act 1.6µM*.
Screening O=S1(=O)[C@H]([C@H]2CC3c4ccccc4C2c2ccccc23)[C@@H](N2CCCCC2)[C@@H]1c1ccccc1 returned SMN2 splice up -21%[9.22 µM].
For Cc1ccc(-c2nc(-c3ccccn3)no2)cc1[N+](=O)[O-] the results were ELG1 genotoxic 2.1µM*, FLuc counter 1.5µM*, Rab9 promoter act 0.32µM* and NPC1 prom act 0.32µM*.
For Cc1occc1C(=O)N/N=C/c1ccc(-c2ccccc2)cc1 the results were ELG1 genotoxic 0.16µM*, FLuc counter 0.67µM*, Rab9 promoter act 0.4µM* and NPC1 prom act 0.32µM*.
For COc1ccccc1-c1ccc(/C=C2\C=CC(=O)O2)o1 the results were ELG1 genotoxic 12%, FLuc counter 7.6µM*, Rab9 promoter act -9% and NPC1 prom act -1%.
Screening O=C(N/N=C/c1c[nH]c2ccc(Br)cc12)c1ccccn1 returned ELG1 genotoxic 2%, FLuc counter inconclusive, Rab9 promoter act 0%, SMN2 splice up 9% and NPC1 prom act 1%.
For CCC(CC)c1nn2c(=O)cc(COc3ccc(NC(=O)c4ccc(Cl)cc4)cc3)nc2s1 the results were FLuc counter -1% and SMN2 splice up 20%.
Screening COc1cccc(-c2nc(-c3ccncc3)no2)c1 returned ELG1 genotoxic inconclusive, FLuc counter 5.4µM*, Rab9 promoter act 1.4µM* and NPC1 prom act 2.8µM*.
For N/C(=N\OC(=O)c1ccco1)c1ccccn1 the results were ELG1 genotoxic inconclusive, FLuc counter 8.5µM*, Rab9 promoter act 29%, SMN2 splice up inconclusive and NPC1 prom act 20%.
`O=C(OCC(=O)N1CCc2ccccc21)c1cccnc1` gave ELG1 genotoxic 4%, FLuc counter inconclusive, Rab9 promoter act -7% and NPC1 prom act 0%.
`O=C(Nc1ncccn1)c1ccc(C(F)(F)F)cc1` gave ELG1 genotoxic 3%, FLuc counter 19µM*, Rab9 promoter act -5%, SMN2 splice up -1% and NPC1 prom act 0%.
Screening COc1cccc(-n2ccnc2SCC(=O)N2CCc3ccccc32)c1 returned ELG1 genotoxic -1%, FLuc counter -2%, Rab9 promoter act -7%, SMN2 splice up -12% and NPC1 prom act -1%.
For CC(C)CN1CC[C@@]2(CCCN(S(=O)(=O)c3ccccc3)C2)C1 the results were SMN2 splice up 7%.
